PubChem BioAssay AID371 (SRMLSC, 2006)
In all, about 3,300 compounds went through this assay and about 280 (8.5%) were called active. Many of the other results were omitted from the sample, so actives are more common in it than they were. Values without a mark were called inactive.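 The calls were made as follows: active = mean growth inhibition over the two runs of 50% or more; inactive = mean growth inhibition under 50%.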

Assay: A549 NSCLC cell proliferation inhibitors – ATP luminescence, human non-small cell lung line, primary screen (AID 371);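 also: compound exposure lasted 72 h before the ATP read; 0% = untreated cell signal and 100% = no luminescence left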
Settings: at 10 µM, hits give high values

Row | Structure (SMILES) | growth inhibition
1 | CCOc1ccc2nc(SCC(=O)Nc3ncccn3)[nH]c2c1 | -4.07%
2 | COc1ccccc1C(=O)N1CCN(Cc2ccc3c(c2)OCO3)CC1 | 8.7%
3 | COC(=O)Nc1nc2ccc(Sc3ccccc3)cc2[nH]1 | 81.7% (active)
4 | CCc1c(C(=O)O)[nH]c2ccc(Br)cc12 | 6.3%
5 | CCOc1ccc(S(=O)(=O)NC(C)(C)C)cc1-c1nc2c(C(C)(C)C)nn(C)c2c(=O)[nH]1 | 62.9% (active)
6 | OCCOCCNc1ncnc2c1cnn2-c1ccccc1 | 5.28%
7 | N#CC1=C(N)NC(SCc2ccc(Cl)cc2)=C(C#N)C12CCCCC2 | 91% (active)
8 | CSc1nc(Oc2ccc(=O)[nH]n2)nc(N(C)C)n1 | 2.49%
9 | COC(=O)/C(C#N)=C1/SC=C(C)N1c1ccccc1 | 4.54%
10 | CCOC(=O)c1ccc(N2CC(O)=C(c3nc4ccccc4c(=O)[nH]3)C2=N)cc1 | 2.08%
11 | CCOC(=O)c1ccc(CC2S/C(=C(\C#N)C(C)=O)NC2=O)cc1 (centres undefined) | 26.4%
12 | CCOC(=O)c1c(CN2CCN(C)CC2)n(C)c2cc(Br)c(OC)cc12 | 89.8% (active)
13 | COc1ccc(C(CC(=O)N2CCOCC2)C(C)C)cc1 (centres undefined) | -4.83%
14 | O=c1/c(=C\c2cccn2-c2ccccc2)sc2nc3ccccc3n12 | 26.5%
15 | CCN1CCN(c2nc3c(C)cccn3c(=O)c2/C=C(\C#N)S(=O)(=O)c2ccc(C)cc2)CC1 | 1.14%
16 | COc1cccc(-c2nc(NCc3ccco3)c3ccccc3n2)c1O | 9.14%
17 | COc1ccc(Cn2c(=O)c3c(nc(NCCO)n3C)n(C)c2=O)cc1 | 3.12%
18 | CCCOc1cc(CN2CCCCC2)cc(C(C)=O)c1 | 5.4%
19 | COC(=O)COc1ccc(Oc2nc(SC)nc(N(C)C)n2)nn1 | -1.19%
20 | Fc1ccc2[nH]c3c(N4CCN(Cc5ccc6c(c5)OCO6)CC4)ncnc3c2c1 | 83.3% (active)
21 | CCN(CC)CCCN1C(=O)C(=O)/C(=C(/O)c2ccc(OC)cc2)C1c1ccco1 (centres undefined) | 1.94%
22 | COC(=O)c1sc(NC(=O)c2oc3ccccc3c2C)nc1C | 33.4%
23 | CCOC(=O)CC(C#N)c1cn(C)c2ccccc12 (centres undefined) | 3.83%
24 | COC(=O)NCC12CC3CC(C1)CC(CNC(=O)OC)(C3)C2 | 2.32%
25 | CC1(C)SC2[C@H](NC(=O)C(NC(=O)N3CCNC3=O)c3ccccc3)C(=O)N2C1C(=O)O (some centres undefined) | 3.08%

Row | Structure (SMILES) | growth inhibition
26 | c1ccc(-c2ccc(C(c3ccccc3)n3ccnc3)cc2)cc1 (centres undefined) | 78.7% (active)
27 | CCOC(=O)C1/C(=N\O)CC(C)(O)C(C(=O)OCC)C1c1ccc(OC)c(OC)c1 (centres undefined) | 2.33%
28 | Cc1ccc(-c2ccccc2NC(=O)C2C3C=CC(C3)C2C(=O)O)o1 (centres undefined) | 1.09%
29 | CN(C)c1cccc2c(S(=O)(=O)N3CCOCC3)cccc12 | 15.9%
30 | O=c1cc(O)nc2n1CCCS2 | 2.49%
31 | Cc1ccc(Cn2ncc3c(N4CCN(c5ccc(C)cc5)CC4)ncnc32)cc1 | 30.8%
32 | COc1cccc(Cn2c(NCc3ccccn3)nc3c2c(=O)n(C)c(=O)n3C)c1 | 23.9%
33 | COc1cccc(-c2nc(N3CC(C)CC(C)C3)c3ccccc3n2)c1O (centres undefined) | 30.1%
34 | COc1cccc(OC)c1OCC(C)CNCC1CCCO1 (centres undefined) | 3.8%
35 | Cc1ccc(C(=O)CSC2=C(C#N)C(c3ccco3)C3=C(CCCC3=O)N2)cc1 (centres undefined) | 76.4% (active)
36 | CSc1nc(N)nc(SCC(=O)C23CC4CC(CC(C4)C2)C3)c1C#N | 74.9% (active)
37 | Cn1c(=O)oc2cc(C(=O)c3ccccc3)ccc21 | 13.3%
38 | COc1ccc(C2=Nn3c(nnc3-c3ccccn3)SC2)cc1OC | 3.8%
39 | CC1(C)Cc2c(C#N)c(N3CCN(C(=O)c4ccco4)CC3)nc(-c3ccco3)c2CS1 | 50.1% (active)
40 | CC1CCc2cc(F)cc3c(O)c(C(=O)NCC4CCCO4)c(=O)n1c23 (centres undefined) | 61.9% (active)
41 | CCC(=O)Oc1ccc(/C(CC)=C(\CC)c2ccc(OC(=O)CC)cc2)cc1 | 71.7% (active)
42 | Nc1nc(F)nc2c1ncn2[C@@H]1O[C@H](CO)[C@@H](O)[C@@H]1O | 73.1% (active)
43 | O=C1OC(N2CCN(C/C=C/c3ccccc3)CC2)c2ccccc21 (centres undefined) | 7.88%
44 | CCN(CC)c1ccc(C2Nc3cccc4cccc(c34)N2)c(O)c1 | 77.5% (active)
45 | C=CCOc1nc2c(c(=O)n(Cc3ccc(Cl)c(Cl)c3)c(=O)n2C)n1C | 35.1%
46 | CC(C)Cc1nc(N2CCOCC2)c(C#N)c2c1CCC2 | 4.59%
47 | CC1(C)CC(=O)C(C=N)=C(O)C1 | 1.41%
48 | CCCCc1nc(NCC2CCCO2)c(C#N)c2c1COC(C)(C)C2 (centres undefined) | 13.2%
49 | C#CCSC1=C(C#N)C(c2cccs2)C(C(=O)OCC)=C(C)N1 (centres undefined) | 47.5%
50 | Cc1ccc2cc(CNC(C)C)c(=O)[nH]c2c1 | 2.25%

Row | Structure (SMILES) | growth inhibition
51 | CCC(C(=O)Nc1ncn[nH]1)(C(F)(F)F)C(F)(F)F | 2.05%
52 | Cc1ccc(S(=O)(=O)N2CCN(c3nc(C)c4c(c3C#N)CC(C)(C)OC4)CC2)cc1 | 30.2%
53 | O=C(O)CCCC(=O)Nc1ccn(-c2ccccc2)n1 | -9.55%
54 | CN(Cc1ccccc1)Cc1c[nH]c2ccccc12 | 5.38%
55 | CC1(C)Cc2c(c(N3CCCCC3)[nH]c(=S)c2C#N)CS1 | 4.02%
56 | Cc1nnc(NCc2n[nH]c(=O)c3ccccc23)c2ccccc12 | 69.7% (active)
57 | CCOC(=O)CSC1=C(C#N)C(c2ccc(C)cc2)C(C(=O)OC)C(=O)N1 (centres undefined) | 8.41%
58 | CCOC(=O)C1=C(N)N2C(=O)CSC2=C(C(=O)OC)C1 | -0.01%
59 | N#Cc1c(N2CCOCC2)nc(-c2ccco2)c2c1CCCC2 | 7.04%
60 | CCCCCNc1nc(N2CCCC2)c2c(c1C#N)CCN(C)C2 | 95.5% (active)
61 | c1ccc2[nH]c(-c3cscn3)nc2c1 | 5.76%
62 | O=C(NC1(C(F)(F)F)C(=O)Nc2c1c(=O)[nH]c(=O)n2-c1ccccc1)c1cccnc1 (centres undefined) | 1.94%
63 | Cc1cc(NCCNC2=CC(=O)CCC2)nc2ccccc12 | 3.87%
64 | Clc1ccc(-c2nn3c(-c4cccc(Cl)c4)nnc3s2)cc1 | 22.7%
65 | COc1cc(-c2nn3c(-c4ccco4)nnc3s2)cc(OC)c1OC | 0.05%
66 | CC[C@]1(O)CC2CN(CCc3c([nH]c4ccccc34)[C@@](C(=O)OC)(c3cc4c(cc3OC)N(C=O)[C@H]3[C@@](O)(C(=O)OC)[C@H](OC(C)=O)[C@]5(CC)C=CCN6CC[C@]43[C@@H]65)C2)C1 (some centres undefined) | 59.6% (active)
67 | CC1CCc2cc(F)cc3c(O)c(C(=O)NCc4ccco4)c(=O)n1c23 (centres undefined) | 46.7%
68 | CCSc1nnc(NC(=O)C(CC)(C(F)(F)F)C(F)(F)F)s1 | 66% (active)
69 | Cc1ccc(C(=O)/C=C/Nc2cccc(O)c2)cc1 | 37.1%
70 | CCC(CC)n1[nH]c(=O)cc1N | 1.19%
71 | COc1ccccc1C(=O)NCC(=O)n1nc(C)cc1C | 4.23%
72 | C=CCn1c(=O)c(C(=O)NCCN(CC)CC)c(O)c2ccccc21 | 13.9%
73 | Cc1cc(O)c(C(C)C)cc1N=C1CSC(=O)N1 | 7.06%
74 | Cc1c(CCC#N)c(N2CCN(C3CCCCC3)CC2)n2c(nc3ccccc32)c1C#N | 89.1% (active)
75 | COc1cccc(/C(O)=C2/C(=O)C(=O)N(CCCN(C)C)C2c2cccc(Cl)c2)c1 (centres undefined) | -2.1%

Row | Structure (SMILES) | growth inhibition
76 | CCSc1nnc(NC(NC(=O)c2ccco2)(C(F)(F)F)C(F)(F)F)s1 | -2.3%
77 | CCOC(=O)C1=C(C)NC(=O)C1CC(=O)Nc1ccccc1 (centres undefined) | -0.76%
78 | Cn1c(NCc2ccccc2)nc2c1c(=O)n(Cc1ccccc1)c(=O)n2C | 39.1%
79 | Cc1ccc(C(=O)C2=C(O)C(=O)N(c3ncccn3)C2c2cccc(Cl)c2)o1 (centres undefined) | -5.18%
80 | CC1(C)Cc2c(oc3ncn4ncnc4c23)CO1 | 0.31%
81 | CCCc1[nH]n(-c2nc3ccccc3s2)c(=O)c1C=NCCN1CCOCC1 | 3.16%
82 | COc1cc(-c2nn3c(-c4cccnc4)nnc3s2)cc(OC)c1OC | 14%
83 | COc1cccc(C2C(C(=O)c3cc4ccccc4o3)=C(O)C(=O)N2CCN(C)C)c1OC (centres undefined) | 1.22%
84 | C=C1[C@@H](C)C2[C@H](Cc3ccccc3)NC(=O)[C@]23OC(=O)CC[C@H](O)CCC[C@H](C)C/C=C/[C@H]3[C@@H]1O (some centres undefined) | 61% (active)
85 | CCCN(CCC)c1nc2ccccc2nc1C(C#N)C(=O)OC(C)COC (centres undefined) | 52.1% (active)
86 | COC(=O)c1ccc(Oc2nc3ccccc3n3c(C)nnc23)cc1 | -4%
87 | CCN1CCCC1Cn1cnc2c([nH]c3ccc(C)cc32)c1=O (centres undefined) | 6.64%
88 | CCOC(=O)c1[nH]c2ccccc2c1NC(=O)CCN1CCN(C(=O)OCC)CC1 | 1.45%
89 | Cc1cc(C)n(-c2nnc(C)n2/N=C/c2ccccc2F)n1 | -1.21%
90 | CC1(C)Cc2c(sc3ncn4nnnc4c23)CO1 | 0.79%
91 | O=C(NC1CCCCC1)Nn1c(-c2ccccc2)nc2ccccc2c1=O | 5.81%
92 | COc1ccc(C2=Nn3c(nnc3-c3ccccn3)SC2)cc1 | 50.1% (active)
93 | Cc1ccc2[nH]c3c(c2c1)CN(C(=O)CN1CCN(c2ccccn2)CC1)CC3 | 15.6%
94 | Cc1nn(CC(N)=O)c(=O)c2ccccc12 | 25.7%
95 | O=C(OCCN1CCOCC1)c1ccc2c(c1)OCCO2 | -1.1%
96 | CCN1CC2=C(OC(N)=C(C#N)C2c2ccccc2)/C(=C\c2ccccc2)C1 (centres undefined) | 46.8%
97 | CCOC(=O)CC(=O)CSc1nc(N)c(C#N)c(-c2ccc(Cl)cc2)c1C#N | 5.46%
98 | Cc1nn(C)cc1/C=N/n1nnnc1N | 3.1%
99 | Cc1ccccc1NC(=O)NCCc1nc2ccccc2[nH]1 | -5.83%
